# Measured values as given in PubChem BioAssay (NCI).
# About 79,000 compounds went through this panel and 15% of them were active in at least one assay; those are over-represented in the sample as a whole. A number with no mark means an inactive call. Calls of active or inactive are those of the source. No stated cut-off is given here; in the data, active means growth inhibition above about 70%; inactive means the rest.
# Key:
# [1] = NCI Yeast Anticancer Drug Screen. Data for the rad50 strain (AID 155);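 further: 0% = growth of vehicle-only cultures of the same strain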; conditions: S. cerevisiae rad50 strain growth inhibition, active compounds read high
# In short: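 Genetically altered yeast (DNA repair pathway); compound treatment; growth inhibition vs vehicle ctrl.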
# [2] = NCI Yeast Anticancer Drug Screen. Data for the mec2-1 strain (AID 157); conditions: S. cerevisiae mec2-1 strain, active compounds read high
# In short: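 Test agents were screened against the mec2-1 yeast strain, with defined DNA repair or cell cycle alteration. Growth was scored as inhibition against vehicle-only controls.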
# [3] = NCI Yeast Anticancer Drug Screen. Data for the sgs1 mgt1 strain (AID 161);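 further: 0% = growth of cultures given vehicle only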; conditions: S. cerevisiae sgs1 mgt1 strain, active compounds read high
# In short: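 Test agents were incubated with a DNA-repair-mutant yeast strain. Growth was then read and compared against vehicle-treated controls.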
# [4] = NCI Yeast Anticancer Drug Screen. Data for the cln2 rad14 strain (AID 165);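 further: 0% = growth equal to vehicle treated cultures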; conditions: S. cerevisiae cln2 rad14 strain, active compounds read high
# In short: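 Growth of compound-exposed yeast (cln2 rad14 genotype) measured and expressed as inhibition relative to vehicle.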
# [5] = NCI Yeast Anticancer Drug Screen. Data for the bub3 strain (AID 167); conditions: S. cerevisiae bub3 mutant strain, active compounds read high
# In short: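 Yeast carrying a defined mutation is treated with each compound, and growth is compared with that of vehicle-exposed cells to give inhibition.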
# [6] = NCI Yeast Anticancer Drug Screen. Data for the mlh1 rad18 strain (AID 175); conditions: S. cerevisiae mlh1 rad18 strain growth inhibition, active compounds read high
# In short: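 In this whole-cell yeast screen, a strain with altered DNA damage repair is challenged with compound, and its growth is measured against matched vehicle-treated controls.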
# [7] = at 5.0 µM (retest, dose inferred, filed as 0.5)
# [8] = at 50.0 µM (retest, dose inferred, filed as 5.0)
Compound,"growth inhibition [1, 7]","growth inhibition [1, 8]",growth inhibition ([1]; at 50.0 µM),"growth inhibition [2, 7]","growth inhibition [2, 8]",growth inhibition ([2]; at 50.0 µM),"growth inhibition [3, 7]","growth inhibition [3, 8]",growth inhibition ([3]; at 50.0 µM),"growth inhibition [4, 7]","growth inhibition [4, 8]",growth inhibition ([4]; at 50.0 µM),"growth inhibition [5, 7]","growth inhibition [5, 8]",growth inhibition ([5]; at 50.0 µM),"growth inhibition [6, 7]","growth inhibition [6, 8]",growth inhibition ([6]; at 50.0 µM)
Cc1cc(N)c2cc(NC(=O)Nc3ccc4nc(C)cc(N)c4c3)ccc2n1,100% (active),100% (active),99% (active),100% (active),99% (active),99% (active),99% (active),67%,99% (active),99% (active),100% (active),95.3% (active),99% (active),99% (active),98.7% (active),99% (active),99% (active),98.5% (active)
CC(=O)Nc1ccc(-c2nnc(SCC(=O)Nc3ccc([N+](=O)[O-])cc3)o2)cc1,-1%,45%,33.4%,-8%,65%,39.3%,0%,62%,46%,4%,56%,-37.9%,11%,92% (active),82% (active),5%,74% (active),28.4%
O=[N+]([O-])/C(Br)=C\c1ccc([N+](=O)[O-])cc1,19%,99% (active),99.4% (active),4%,100% (active),96.8% (active),9%,100% (active),99.6% (active),17%,99% (active),92% (active),40%,99% (active),94.9% (active),54%,99% (active),99.5% (active)
CC(=O)O[C@@H]1[C@@H](O)[C@H]2O[C@@H]3C=C(C)CC[C@]3(CO)[C@]1(C)[C@@]21CO1,34%,93% (active),-11.2%,28%,96% (active),-22.9%,33%,95% (active),5.35%,52%,98% (active),-11.7%,13%,98% (active),9.3%,33%,95% (active),91.8% (active)
CN(C)c1nc(N(C)C)nc([N+](C)(C)C)n1,1%,-1%,98.5% (active),-3%,1%,98% (active),-1%,-4%,99.1% (active),-3%,-1%,96.5% (active),0%,-5%,98% (active),-5%,-7%,98.7% (active)
CCOC(=O)C(=N\Nc1ccccc1C)/C(C)=N\NC(N)=S,-9%,37%,73.5% (active),7%,55%,48.5%,15%,71% (active),75.2% (active),-13%,20%,81.1% (active),5%,30%,73.6% (active),18%,68%,80.3% (active)
Nc1nc(Cc2ccccc2)nc(Cc2ccccc2)c1-c1ccccc1,25%,97% (active),96.4% (active),-2%,98% (active),96.5% (active),6%,98% (active),96.8% (active),4%,95% (active),94.1% (active),15%,98% (active),96% (active),4%,97% (active),95.6% (active)
COc1ccc(/C(C#N)=C(/N)SCc2ccccc2Cl)cc1,-3%,14%,90.9% (active),-2%,14%,64.9%,10%,36%,97.2% (active),-7%,15%,66.8%,3%,49%,83.5% (active),-1%,34%,90% (active)
CCc1ccc(/C(C)=N/NC(N)=S)cc1,-4%,89% (active),53.6%,-4%,95% (active),19.9%,3%,91% (active),42.8%,-18%,74% (active),54.8%,-9%,92% (active),34.8%,-2%,93% (active),74.5% (active)
